Data: the supplement of paper PMC8728848
About 410 targets per protein were measured; listed, in parts, are those with the strongest signals and a random draw of the rest.

Assays:
Assay in all cases: glycan array binding signal (z-score within array); higher = stronger binding
Conditions in all cases: glycan notation: IUPAC condensed, linker removed
Fuc(a1-2)Gal(b1-3)GalNAc = molecular target: Fuc(a1-2)Gal(b1-3)GalNAc
Method in brief: (§1)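 The binding signal is a Z-score computed within each array and averaged over linkers. Arrays of the same protein sequence at different concentrations or buffers were also averaged together. Data originate from 3228 arrays in the Consortium for Functional Glycomics database, kept only where the protein sequence was available.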

[1] = molecular target: Fuc(a1-2)Gal(b1-4)[Fuc(a1-3)]GlcNAc(b1-3)Gal(b1-4)[Fuc(a1-3)]GlcNAc
Method in brief: as §1

Fuc(a1-2)GlcNAc = molecular target: Fuc(a1-2)GlcNAc
Method in brief: as §1

[2] = molecular target: Fuc(a1-3)[Gal3S(b1-4)]GlcNAc
Method in brief: as §1

[3] = molecular target: Gal(b1-3)[Fuc(a1-4)]GlcNAc(b1-3)Gal(b1-4)[Fuc(a1-3)]GlcNAc
Method in brief: as §1

[4] = molecular target: Gal(b1-4)GlcNAc(b1-3)Gal(b1-4)[Fuc(a1-3)]GlcNAc(b1-3)Gal(b1-4)[Fuc(a1-3)]GlcNAc
Method in brief: as §1

Gal3S(b1-4)Glc = molecular target: Gal3S(b1-4)Glc
Method in brief: as §1

Gal3S(b1-4)GlcNAc6S = molecular target: Gal3S(b1-4)GlcNAc6S
Method in brief: as §1

Gal3S6S(b1-4)GlcNAc6S = molecular target: Gal3S6S(b1-4)GlcNAc6S
Method in brief: as §1

[5] = molecular target: GlcNAc(b1-2)Gal(b1-3)GalNAc
Method in brief: as §1

Kdn(a2-3)Gal(b1-4)GlcNAc = molecular target: Kdn(a2-3)Gal(b1-4)GlcNAc
Method in brief: as §1

Man(a1-3)[Man(a1-6)]Man = molecular target: Man(a1-3)[Man(a1-6)]Man
Method in brief: as §1

[6] = molecular target: Neu5Ac(a2-3)Gal(b1-3)GalNAc6S
Method in brief: as §1

[7] = molecular target: Neu5Ac(a2-3)Gal(b1-4)GlcNAc(b1-3)Gal(b1-4)GlcNAc
Method in brief: as §1

[8] = molecular target: Neu5Ac(a2-6)Gal(b1-4)GlcNAc(b1-2)Man(a1-3)[Neu5Ac(a2-6)Gal(b1-4)GlcNAc(b1-2)Man(a1-6)]Man(b1-4)GlcNAc(b1-4)GlcNAc
Method in brief: as §1

[9] = molecular target: Neu5Ac(a2-6)Gal(b1-4)GlcNAc6S
Method in brief: as §1

[10] = molecular target: Neu5Ac9Ac(a2-6)Gal(b1-4)GlcNAc
Method in brief: as §1

Fuc(a1-2)Gal(b1-4)GlcNAc = molecular target: Fuc(a1-2)Gal(b1-4)GlcNAc
Method in brief: as §1

[11] = molecular target: Fuc(a1-2)Gal(b1-4)GlcNAc(b1-3)Gal(b1-4)GlcNAc
Method in brief: as §1

[12] = molecular target: Fuc(a1-2)[Gal(a1-3)]Gal(b1-4)[Fuc(a1-3)]GlcNAc
Method in brief: as §1

[13] = molecular target: Gal(b1-3)GalNAc(b1-4)Gal(b1-4)Glc
Method in brief: as §1

[14] = molecular target: Gal(b1-3)[Fuc(a1-4)]GlcNAc(b1-3)Gal(b1-4)GlcNAc
Method in brief: as §1

Gal(b1-4)Glc = molecular target: Gal(b1-4)Glc
Method in brief: as §1

[15] = molecular target: Gal(b1-4)GlcNAc(b1-3)Gal(b1-4)Glc
Method in brief: as §1

[16] = molecular target: Gal(b1-4)GlcNAc(b1-3)Gal(b1-4)GlcNAc(b1-3)Gal(b1-4)GlcNAc
Method in brief: as §1

[17] = molecular target: Gal(b1-4)GlcNAc(b1-3)GalNAc
Method in brief: as §1

[18] = molecular target: GlcNAc(b1-4)GlcNAc(b1-4)GlcNAc(b1-4)GlcNAc(b1-4)GlcNAc(b1-4)GlcNAc
Method in brief: as §1

[19] = molecular target: Neu5Ac(a2-3)Gal(b1-3)[Fuc(a1-4)]GlcNAc(b1-3)Gal(b1-4)[Fuc(a1-3)]GlcNAc
Method in brief: as §1

[20] = molecular target: Neu5Ac(a2-3)GalNAc(b1-4)GlcNAc
Method in brief: as §1

[21] = molecular target: Neu5Ac(a2-6)Gal(b1-4)GlcNAc(b1-3)Gal(b1-4)[Fuc(a1-3)]GlcNAc(b1-3)Gal(b1-4)[Fuc(a1-3)]GlcNAc
Method in brief: as §1

[22] = molecular target: Neu5Gc(a2-3)Gal(b1-3)[Fuc(a1-4)]GlcNAc
Method in brief: as §1

Neu5Gc(a2-3)Gal(b1-4)Glc = molecular target: Neu5Gc(a2-3)Gal(b1-4)Glc
Method in brief: as §1

B1: MMR (Homo sapiens), P22897 (protein)
chain: MRLPLLLVFASVIPGAVLLLDTRQFLIYNEDHKRCVDAVSPSAVQTAACNQDAESQKFRWVSESQIMSVAFKLCLGVPSKTDWVAITLYACDSKSEFQKWECKNDTLLGIKGEDLFFNYGNRQEKNIMLYKGSGLWSRWKIYGTTDNLCSRGYEAMYTLLGNANGATCAFPFKFENKWYADCTSAGRSDGWLWCGTTTDYDTDKLFGYCPLKFEGSESLWNKDPLTSVSYQINSKSALTWHQARKSCQQQNAELLSITEIHEQTYLTGLTSSLTSGLWIGLNSLSFNSGWQWSDRSPFRYLNWLPGSPSAEPGKSCVSLNPGKNAKWENLECVQKLGYICKKGNTTLNSFVIPSESDVPTHCPSQWWPYAGHCYKIHRDEKKIQRDALTTCRKEGGDLTSIHTIEELDFIISQLGYEPNDELWIGLNDIKIQMYFEWSDGTPVTFTKWLRGEPSHENNRQEDCVVMKGKDGYWADRGCEWPLGYICKMKSRSQGPEIVEVEKGCRKGWKKHHFYCYMIGHTLSTFAEANQTCNNENAYLTTIEDRYEQAFLTSFVGLRPEKYFWTGLSDIQTKGTFQWTIEEEVRFTHWNSDMPGRKPGCVAMRTGIAGGLWDVLKCDEKAKFVCKHWAEGVTHPPKPTTTPEPKCPEDWGASSRTSLCFKLYAKGKHEKKTWFESRDFCRALGGDLASINNKEEQQTIWRLITASGSYHKLFWLGLTYGSPSEGFTWSDGSPVSYENWAYGEPNNYQNVEYCGELKGDPTMSWNDINCEHLNNWICQIQKGQTPKPEPTPAPQDNPPVTEDGWVIYKDYQYYFSKEKETMDNARAFCKRNFGDLVSIQSESEKKFLWKYVNRNDAQSAYFIGLLISLDKKFAWMDGSKVDYVSWATGEPNFANEDENCVTMYSNSGFWNDINCGYPNAFICQRHNSSINATTVMPTMPSVPSGCKEGWNFYSNKCFKIFGFMEEERKNWQEARKACIGFGGNLVSIQNEKEQAFLTYHMKDSTFSAWTGLNDVNSEHTFLWTDGRGVHYTNWGKGYPGGRRSSLSYEDADCVVIIGGASNEAGKWMDDTCDSKRGYICQTRSDPSLTNPPATIQTDGFVKYGKSSYSLMRQKFQWHEAETYCKLHNSLIASILDPYSNAFAWLQMETSNERVWIALNSNLTDNQYTWTDKWRVRYTNWAADEPKLKSACVYLDLDGYWKTAHCNESFYFLCKRSDEIPATEPPQLPGRCPESDHTAWIPFHGHCYYIESSYTRNWGQASLECLRMGSSLVSIESAAESSFLSYRVEPLKSKTNFWIGLFRNVEGTWLWINNSPVSFVNWNTGDPSGERNDCVALHASSGFWSNIHCSSYKGYICKRPKIIDAKPTHELLTTKADTRKMDPSKPSSNVAGVVIIVILLILTGAGLAAYFFYKKRRVHLPQEGAFENTLYFNSQSSPGTSDMKDLVGNIEQNEHSVI
For B1, which “glycan array binding signal (z-score)” value (Fuc(a1-2)Gal(b1-3)GalNAc) is on record?
The value was -0.435.

What about the “glycan array binding signal (z-score)” value [1] of the same binder?
The value was -0.234.

And the “glycan array binding signal (z-score)” value (Fuc(a1-2)GlcNAc)?
Its value is -0.407.

What about the “glycan array binding signal (z-score)” value [2] of the same binder?
Its value is 2.96.

And the “glycan array binding signal (z-score)” value [3]?
The value was -0.37.

And the “glycan array binding signal (z-score)” value [4]?
The value was 0.283.

What about the “glycan array binding signal (z-score)” value (Gal3S(b1-4)Glc) of the same binder?
The value was 3.67.

What about the “glycan array binding signal (z-score)” value (Gal3S(b1-4)GlcNAc6S) of the same binder?
Its value is 3.5.

What about the “glycan array binding signal (z-score)” value (Gal3S6S(b1-4)GlcNAc6S) of the same binder?
Its value is 3.58.

What about the “glycan array binding signal (z-score)” value [5] of the same binder?
The value was -0.453.

And the “glycan array binding signal (z-score)” value (Kdn(a2-3)Gal(b1-4)GlcNAc)?
Its value is 0.013.

What about the “glycan array binding signal (z-score)” value (Man(a1-3)[Man(a1-6)]Man) of the same binder?
Its value is 3.57.

What about the “glycan array binding signal (z-score)” value [6] of the same binder?
The value was -0.344.

What about the “glycan array binding signal (z-score)” value [7] of the same binder?
Its value is -0.439.

What about the “glycan array binding signal (z-score)” value [8] of the same binder?
The value was -0.418.

What about the “glycan array binding signal (z-score)” value [9] of the same binder?
The value was -0.155.

And the “glycan array binding signal (z-score)” value [10]?
The value was -0.397.

B2: STA (Solanum tuberosum), Q9S8M0 (protein)
chain: NASPPSPSPLPYPQCGMKKGGGKCIKTGECCSIWGWCGTTNAYCSPGYCQKQCPGPYPEGRCGWQANGKSCPTGTGQCCSNGGWCGTTSDYCASKNCQSQCKLPSPPPPPPPPSPPPPSPPSPPPPSPPPPPPPSPPPPSPPPPSPSPPPPPASPPPPPPALPYPQCGIKKGGGKCIKTGECCSIWGWCGTTNAYCSPGYCQKQCPGPYPEGRCGWQANGKSCPTGTGHCCSNAGWCGTTSDYCAPVNCQAQCNTTTLTSPIKNRMRGIESFMLNVV
Which results are given for B2?
glycan array binding signal (z-score) (Fuc(a1-2)Gal(b1-3)GalNAc): -0.582; glycan array binding signal (z-score) (Fuc(a1-2)Gal(b1-4)GlcNAc): 2.12; glycan array binding signal (z-score) [11]: 2.12; glycan array binding signal (z-score) [12]: -0.593; glycan array binding signal (z-score) [13]: -0.595; glycan array binding signal (z-score) [14]: -0.584; glycan array binding signal (z-score) (Gal(b1-4)Glc): -0.586; glycan array binding signal (z-score) [15]: 1.35; glycan array binding signal (z-score) [16]: 2.26; glycan array binding signal (z-score) [17]: -0.564; glycan array binding signal (z-score) [18]: 2.18; glycan array binding signal (z-score) [19]: -0.589; glycan array binding signal (z-score) [20]: 2.22; glycan array binding signal (z-score) [21]: -0.578; glycan array binding signal (z-score) [22]: -0.58; glycan array binding signal (z-score) (Neu5Gc(a2-3)Gal(b1-4)Glc): -0.591
